Compounds with a hit are over-represented: about 19% of the library has one in this group of screens.
HT1080-NT tox: kills 2HG-producing HT-1080-NT fibrosarcoma cells | HT-1080-NT fibrosarcoma viability, CellTiter-Glo ATP luminescence, 48 h | Potency, µM (doses to about 46.1 µM), for the others: at the top dose activity, negative = less viability, most hits filed as cytotoxic | 360,000 compounds, 1.6% hits;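 further: NT is the 2HG producing partner of a matched IDH1 knockdown line; 0% = DMSO-treated cells and -100% = media-only wells without cells; nearly all actives have a fitted effect of over 55% in size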
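Viability by CellTiter-Glo luminescence after 48 h compound exposure at 37C of HT-1080-NT cells (750/well, RPMI, 5% FBS). % activity scaled between DMSO wells and medium-only wells, then curve-fitted and categorized by curve class.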
KB-V1 cytotox: KB-V1 MDR subline cytotoxicity | 400,000 compounds, 3.4% hits | KB-V1 MDR cells viability, CellTiter-Glo, 72 h | Potency, µM (highest dose often 46.1 µM), actives largely listed as cytotoxic; further: nearly all actives have a fitted effect of over 60% in size
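Following 72 h at 37 degrees C with compound, KB-V1 cell viability was read by CellTiter-Glo luminescence, medium being phenol-red-free DMEM plus 10% FBS; concentration-response parameters came from normalized, curve-fitted qHTS data.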
TDP1 cell noCPT: qHTS for Inhibitors of human tyrosyl-DNA phosphodiesterase 1 (TDP1): qHTS in cells in absence of CPT | DT40 Tdp1-/- hTDP1 cells, no CPT, ATP luminescence, 48 h | Potency, µM (top dose mostly 46.2 µM), without a hit: at the top dose activity change, negative = growth inhibition, most hits filed as inhibitors | 420,000 compounds, 15% hits | AID 686978, 2013; further: nearly all actives have a fitted effect of over 55% in size
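No-CPT arm: Tdp1-/-;hTDP1 DT40 cells (400/well) plus compounds, incubated ≥48 hr at 37 °C. Readout CellTiter-Glo luminescence.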
HT1080 IDH1KD tx: toxicity to HT-1080 IDH1 knockdown cells (counter line); HT-1080 IDH1 knockdown viability, ATP luminescence, 48 h; Potency, µM (highest dose often 46.1 µM), without a hit: top-dose activity, negative = toxicity, actives largely listed as cytotoxic; 360,000 compounds, 2% hits; AID 686971;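 further: 0% = DMSO wells and -100% = cell-free medium wells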
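Using the IDH1-knockdown HT-1080 line run in the same batch and compound series as the NT line, viability after 48 h at 37 °C was determined by CellTiter-Glo luminescence and expressed as % activity.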
KB-3-1 cytotox: KB-3-1 parental cell cytotoxicity; KB-3-1 viability, CellTiter-Glo ATP luminescence, 72 h; Potency, µM (titrated, usually from 46.1 µM), actives largely listed as cytotoxic; 400,000 compounds, 1.4% hits; AID 1347075; further: nearly all actives have a fitted effect of over 60% in size
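Multi-concentration cytotoxicity screen in KB-3-1 cells grown in DMEM lacking phenol red with 10% FBS. After 72 h at 37 °C with compound, ATP-dependent luminescence was recorded.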
DT40 TDP1 CPT: growth inhibition of DT40 Tdp1-/-;hTDP1 cells with camptothecin (screen for TDP1 inhibitors); Potency, µM (titrated, usually from 46.2 µM), for inactives: at the top dose activity change, negative = growth inhibition, most hits filed as inhibitors; AID 686979; chicken DT40 Tdp1-/-;hTDP1 cells + 20 nM CPT, ATP luminescence, 48 h; 420,000 compounds, 12% hits; further: nearly all actives have a fitted effect of over 55% in size
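Chicken DT40 Tdp1-/- cells complemented with human TDP1, 400 cells/well, exposed to compounds plus 20 nM camptothecin for at least 48 h at 37 C; viability read as ATP content by CellTiter-Glo luminescence.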
* = called active by the depositor; i = inactive; ? = inconclusive; · = no result shown; [ ] = dose if it differs, or a comment. The call rests on the fitted dose curve; in most records, active means well fitted curve in the direction sought with a large enough effect; inconclusive means small, poorly fitted or top-dose-only effect, or another doubt; inactive means no such curve, though single readings can be large; an effect the other way counts as inactive or inconclusive. Unless noted, on the % scale 0 is the no-effect control and ±100 the full control effect; potency means the concentration at half of the fitted maximal effect.

SMILES	HT1080-NT tox	KB-V1 cytotox	TDP1 cell noCPT	HT1080 IDH1KD tx	KB-3-1 cytotox	DT40 TDP1 CPT
COc1cc(C2NC(=O)NC(C)=C2C(=O)OC2CCC(C)CC2)ccc1O (stereo not drawn)	2.0%	?	2.3%	3.1%	i	-5.3%
Cc1c(Cl)cccc1NC(=O)CSc1nc(=O)[nH]c2c1CCCC2	·	·	20.6µM*	·	·	20.6µM*
CC(C)C(=O)N1CCN(c2ccccc2NC(=O)c2cccc3ccccc23)CC1	-9.0%	i	16.4µM*	-16.2%	i	?
CCCCNC(=O)C1CCC(Cn2c(=O)c3sccc3n(Cc3ccccc3)c2=O)CC1 (stereo not drawn)	·	i	3.7%	·	i	0.0%
Cc1ccc(-c2cccc(CN3CCN(C4CCN(C(C)C)CC4)C(CCO)C3)c2)o1 (stereo not drawn)	?	i	7.31µM*	?	i	?
CCOc1ccc(OCC)c(NC(=O)CCc2nc3cccnc3n2-c2ccccc2)c1	·	i	?	·	i	20.6µM*
Cc1ccc(Cc2c(-c3ccc(Br)cc3)nc3ccc(Br)cn23)cc1	-21.6%	?	?	-27.6%	?	18.4µM*
Cc1ccc(NC(=O)C(CC(C)C)NS(=O)(=O)c2ccc3c(c2)oc(=O)n3C)c(C)c1 (stereo not drawn)	·	i	-11.3%	·	i	17.2%
O=C1N/C(=N/O)S/C1=C/c1cccnc1	4.2%	i	18.8%	8.1%	i	-16.2%
OC1(c2ccc(Cl)c(Cl)c2)C[n+]2ccccc2N1Cc1ccccc1 (stereo not drawn)	18.4µM*	i	18.4µM*	20.6µM*	?	13µM*
Cc1ccc(C(=O)Nc2ccc3c(c2)N(C)C(=O)c2ccccc2S3)cc1F	·	6.51µM*	0.82µM*	·	8.2µM*	1.03µM*
CC1CCCC(C)N1C(=O)COC(=O)c1ccc(O)cc1 (stereo not drawn)	0.7%	i	-7.1%	11.9%	i	-8.7%
Cc1ccc(-c2cccc(C3CC=CC4C3C(=O)N(Cc3ccccc3)C4c3ccc(C(F)(F)F)cc3)c2)cc1 (stereo not drawn)	-4.4%	i	13µM*	-0.8%	i	13µM*
O=C(Cc1cccs1)Nc1ccccc1NC(=O)Cc1cccs1	13.1%	i	-14.5%	3.7%	i	-12.1%
Cc1cccc(-n2cc(-c3ccccc3)c3c(NC4CCCC4)ncnc32)c1	·	·	16.4µM*	·	·	?
CC(C)CN1CCCC2(CCN(C(=O)c3cccn3C)CC2)C1	·	·	-3.2%	·	·	-3.1%
COc1ccc2[nH]c(=O)c(CN(Cc3ccco3)C(c3nnnn3Cc3ccccc3)C(C)C)cc2c1 (stereo not drawn)	-21.8%	?	20.6µM*	-27.5%	?	18.4µM*
Cc1ccc(F)c(NC(=O)c2c(-c3ccccc3)noc2C)c1	-1.4%	i	?	6.4%	i	?
COc1ccc(C)cc1Nc1n[n+](-c2ccccc2)c(-c2ccc(SC)cc2)s1	?	?	14.6µM*	18.4µM*	?	18.4µM*
O=C(Nc1ccncc1)C1CC(=O)N(Cc2ccccc2)C1 (stereo not drawn)	-5.2%	i	-16.9%	-4.2%	i	-4.2%
Cc1oc(-c2ccc(Cl)cc2)nc1CN1CCCC(C(=O)NCCCN2CCOCC2)C1 (stereo not drawn)	-11.9%	18.4µM*	23.1µM*	?	?	-78.2%
CC(C)OC(=O)c1c(-c2ccc(C(C)C)cc2)csc1NC(=O)C1CCCO1 (stereo not drawn)	-1.2%	?	14.6µM*	-0.1%	?	?
COc1ccc(-c2cc(C(F)F)nn2-c2ccc(S(N)(=O)=O)cc2)cc1F	·	·	-8.1%	·	·	3.1%
O=C(Nc1ccc(-c2nc3ccccc3o2)cc1)c1ccc(N2CCOCC2)c([N+](=O)[O-])c1	-22.6%	i	4.61µM*	1.7%	i	7.31µM*
CCOC(=O)/C(C)=C1\NC(C)(C)Cc2ccccc21	8.4%	i	?	-0.8%	i	-22.7%
SMILES	HT1080-NT tox	KB-V1 cytotox	TDP1 cell noCPT	HT1080 IDH1KD tx	KB-3-1 cytotox	DT40 TDP1 CPT
CSCCNC(=O)c1ccc(OC2CCN(S(=O)(=O)N(C)C)CC2)cc1	4.7%	i	1.6%	-6.3%	i	-12.1%
N#Cc1ccc(S(=O)(=O)N2CCN(Cc3cccs3)CC2)cc1	-2.2%	i	?	2.8%	i	?
O=C(Nc1ccccc1C(=O)N1CCCC1)c1cccc(S(=O)(=O)N2CCCCCC2)c1	2.5%	i	?	2.6%	i	?
COCCNC(=S)N/N=C(\C)c1ccc(-n2ccnc2)cc1	?	?	3.55µM*	10µM*	i	4.47µM*
Cc1cccnc1C(NC(=O)C1CCN(CCCc2ccccc2)CC1)c1ccc(Cl)cc1 (stereo not drawn)	25.9µM*	i	29.1µM*	?	i	?
Cc1cc(C)nc(N/N=C/c2ccccc2Cl)n1	3.8%	i	-24.7%	12.2%	i	-25.5%
CC(C)(C)C1(O)CCN2CC3c4ccccc4CCc4cccc(c43)C2C1 (stereo not drawn)	·	·	23.7µM*	·	·	16.8µM*
O=C(OCCOc1cccc(Cl)c1)c1cc(S(=O)(=O)N2CCOCC2)ccc1F	15.3%	i	?	25.0%	i	?
CCC(=O)N1CCCc2cc(S(=O)(=O)N3CCN(c4ncccn4)CC3)ccc21	-2.7%	i	?	-0.7%	i	14.6µM*
COc1ccc(OC)c(/C=N\NC(=O)c2ccc(-c3ccccc3)cc2)c1	3.5%	i	-13.6%	14.9%	i	?
Cc1cccc(Nc2nnc(-c3ccc(C)c(S(=O)(=O)N4CCN(C)CC4)c3)c3ccccc23)c1	·	·	?	·	·	20.6µM*
